Molecules are shown by their SMILES. Compounds without any hit were thinned out: in the full panel of roughly 83,000, 20% have a hit.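 Single-concentration screen, 48 h exposure, 96-well plates. Endpoint: percent growth. Below 10 = active.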 Activity calls are given as the source filed them.

The subject of the first experiment is SNB-19 CNS. The experiment is described as follows: NCI-60 one-dose screen, 48 h (100 = growth as untreated, 0 = no growth, -100 = all killed). The settings on record: 10 µM unless noted.
For `CCC(/C=C\C(C)=O)CC`, the growth is 99.5% (inactive).
`CCOC(=O)CO`: the growth is 105% (inactive).
Consider `Cc1cc(=O)n(Nc2ccccc2)c(O)c1C#N`, for which the growth was 103% (inactive).
Regarding `CN(C)c1ccc(O)c2c1CC1CC3C(N(C)C)C(=O)C(C(N)=O)=C(O)C3(O)C(=O)C1=C2O` (centres undefined), the growth is 55.5% (inactive).
On to `COc1ccc2c(Cl)cc(NC(=O)Nc3c(C)cccc3C)nc2c1`, for which the growth is 79.3% (inactive).
Same read-out and setting: in the case of `CC(=O)c1cccs1` it was 102% (inactive).
Regarding `O=Cc1ccc(F)cc1`, the growth is 103% (inactive).
Still for that read-out and setting: in the case of `O=C(O)c1ccc([N+](=O)[O-])cc1S(=O)(=O)O` it was 105% (inactive); in that of `C=CCC(OC(C)=O)c1ccc(C(C)C)cc1` (centres undefined), 101% (inactive); in that of `CCOc1ccc(C(=O)NCC(C)C)cc1`, 99.3% (inactive).
Same read-out and setting: in the case of `Cc1ccc(NC(=O)c2ccccc2Cl)cc1` it was 99% (inactive); in that of `Cc1cc(NC(=O)c2ccccc2)c(Cl)cc1N`, 93.9% (inactive); in that of `CCCCNC(=O)c1ccc(OCC)cc1`, 105% (inactive).
Turning to `CC(=O)c1cccc(N(C)S(=O)(=O)c2ccc(C)cc2)c1`, the growth was 96.8% (inactive).
Turning to `CC(=O)c1cc(O)ccc1O`, the growth is 97.9% (inactive).
As to `Cc1nc(O)cc(=O)[nH]1`, the growth is 109% (inactive).
For `CCOc1ccccc1NC(=O)CCl`, the growth was 101% (inactive).
Consider `Cc1ccc(S(=O)(=O)CCCl)cc1`, for which the growth was 97.1% (inactive).
As for `CC(CCC#N)(CCC#N)C(=O)c1ccccc1`, the growth is 102% (inactive).
Take `Cc1cc(CO)c(O)c(CO)c1`: the growth is 114% (inactive).
Same read-out and setting: with `O=Cc1ccc(Cl)c(Cl)c1` the figure was 111% (inactive); with `CCN(C(C)=O)c1ccc([N+](=O)[O-])cc1`, 101% (inactive).
Still for that read-out and setting: with `Nc1cccc2cccc(O)c12` the figure was 98.7% (inactive); with `Cc1cccc2ccccc12`, 103% (inactive).
The same measure, in the same setting: with `NC(=O)OCCO` the figure was 108% (inactive); with `CCOC(=O)C(CCC#N)(CCC#N)C(=O)OCC`, 100% (inactive); with `N#CCCN1C(=O)CCC1C(=O)O` (centres undefined), 101% (inactive).
For `COC(=O)c1cccc([N+](=O)[O-])c1`, the growth is 98.6% (inactive).
For the compound `O=C(CC(CC(=O)c1ccccc1)c1ccccn1)c1ccccc1`, the growth is 93.3% (inactive).
Consider `CC(=O)c1cccc(NS(=O)(=O)c2ccc(C)cc2)c1`, for which the growth was 90% (inactive).
As for `C=COC(=O)C(C)(C)C`, the growth is 95.3% (inactive).
In the case of `CSc1nc2[nH]ncc2c(=O)[nH]1`, the growth was 103% (inactive).
Turning to `CC(=O)c1ccc(C)cc1`, the growth was 109% (inactive).
Take `O=c1[nH]c(=O)c2cc(Cl)cc(Cl)c2[nH]1`: the growth is 95% (inactive).
In the case of `O=[N+]([O-])c1c(Cl)ncnc1Cl`, the growth is 106% (inactive).
Turning to `O=C1NCC2CCCC1C2` (centres undefined), the growth is 99.6% (inactive).
Take `OC(CBr)CCBr` (centres undefined): the growth was 97% (inactive).

Another experiment relates to U251 CNS. The description is as above. Particulars: 10 µM unless noted.
As to `CCC(/C=C\C(C)=O)CC`, the growth is 96.6% (inactive).
For the compound `CCOC(=O)CO`, the growth is 110% (inactive).
Still for that read-out and setting: with `Cc1cc(=O)n(Nc2ccccc2)c(O)c1C#N` the figure was 103% (inactive).
On to `CN(C)c1ccc(O)c2c1CC1CC3C(N(C)C)C(=O)C(C(N)=O)=C(O)C3(O)C(=O)C1=C2O` (centres undefined), for which the growth is 25.7% (inactive).
On to `COc1ccc2c(Cl)cc(NC(=O)Nc3c(C)cccc3C)nc2c1`, for which the growth was 76.1% (inactive).
Regarding `CC(=O)c1cccs1`, the growth is 101% (inactive).
With `O=Cc1ccc(F)cc1`, the growth is 101% (inactive).
Still for that read-out and setting: with `O=C(O)c1ccc([N+](=O)[O-])cc1S(=O)(=O)O` the figure was 94.9% (inactive).
Regarding `C=CCC(OC(C)=O)c1ccc(C(C)C)cc1` (centres undefined), the growth was 122% (inactive).
As for `CCOc1ccc(C(=O)NCC(C)C)cc1`, the growth is 101% (inactive).
The same measure, in the same setting: with `Cc1ccc(NC(=O)c2ccccc2Cl)cc1` the figure was 118% (inactive); with `Cc1cc(NC(=O)c2ccccc2)c(Cl)cc1N`, 102% (inactive); with `CCCCNC(=O)c1ccc(OCC)cc1`, 99.1% (inactive).
Turning to `CC(=O)c1cccc(N(C)S(=O)(=O)c2ccc(C)cc2)c1`, the growth was 87.4% (inactive).
For `CC(=O)c1cc(O)ccc1O`, the growth was 104% (inactive).
For the compound `Cc1nc(O)cc(=O)[nH]1`, the growth was 118% (inactive).
Regarding `CCOc1ccccc1NC(=O)CCl`, the growth is 29% (inactive).
Turning to `Cc1ccc(S(=O)(=O)CCCl)cc1`, the growth is 101% (inactive).
As to `CC(CCC#N)(CCC#N)C(=O)c1ccccc1`, the growth was 109% (inactive).
Turning to `Cc1cc(CO)c(O)c(CO)c1`, the growth is 98.8% (inactive).
On to `O=Cc1ccc(Cl)c(Cl)c1`, for which the growth was 104% (inactive).
In the case of `CCN(C(C)=O)c1ccc([N+](=O)[O-])cc1`, the growth was 90.8% (inactive).
Consider `Nc1cccc2cccc(O)c12`, for which the growth was 70.5% (inactive).
The same measure, in the same setting: with `Cc1cccc2ccccc12` the figure was 102% (inactive).
Regarding `NC(=O)OCCO`, the growth is 97.4% (inactive).
Still for that read-out and setting: in the case of `CCOC(=O)C(CCC#N)(CCC#N)C(=O)OCC` it was 102% (inactive); in that of `N#CCCN1C(=O)CCC1C(=O)O` (centres undefined), 101% (inactive); in that of `COC(=O)c1cccc([N+](=O)[O-])c1`, 97.4% (inactive).
Take `O=C(CC(CC(=O)c1ccccc1)c1ccccn1)c1ccccc1`: the growth was 99.3% (inactive).
In the case of `CC(=O)c1cccc(NS(=O)(=O)c2ccc(C)cc2)c1`, the growth was 61.2% (inactive).
In the case of `C=COC(=O)C(C)(C)C`, the growth was 99.4% (inactive).
In the case of `CSc1nc2[nH]ncc2c(=O)[nH]1`, the growth was 103% (inactive).
For the compound `CC(=O)c1ccc(C)cc1`, the growth was 108% (inactive).
On the same count and under the same terms, in the case of `O=c1[nH]c(=O)c2cc(Cl)cc(Cl)c2[nH]1` it was 103% (inactive); in that of `O=[N+]([O-])c1c(Cl)ncnc1Cl`, 95.9% (inactive); in that of `O=C1NCC2CCCC1C2` (centres undefined), 112% (inactive).
`OC(CBr)CCBr` (centres undefined): the growth was 93.3% (inactive).

Values taken from PubChem BioAssay (NCI).
